Screens: PubChem BioAssay, National Center for Advancing Translational Sciences (NCATS)
Sampled rows, rich in hits. Any-hit rate of the full collection: about 1.5%.
IDH1 R132H inh: qHTS for Inhibitors of mutant isocitrate dehydrogenase 1 (IDH1): qHTS. IDH1-R132H enzyme, NADPH consumption, diaphorase/resazurin fluorescence. Potency, µM (series often up to 76.6 µM), inactives show at the highest dose activity change, negative = inhibition, actives largely listed as inhibitors. 390,000 compounds, 0.093% hits. AID 602179, 2012; note: potency is the fitted concentration of half-maximal effect; nearly all actives have a fitted effect of over 65% in size
Target sequence (O75874 whole entry R132H, stated change not applied): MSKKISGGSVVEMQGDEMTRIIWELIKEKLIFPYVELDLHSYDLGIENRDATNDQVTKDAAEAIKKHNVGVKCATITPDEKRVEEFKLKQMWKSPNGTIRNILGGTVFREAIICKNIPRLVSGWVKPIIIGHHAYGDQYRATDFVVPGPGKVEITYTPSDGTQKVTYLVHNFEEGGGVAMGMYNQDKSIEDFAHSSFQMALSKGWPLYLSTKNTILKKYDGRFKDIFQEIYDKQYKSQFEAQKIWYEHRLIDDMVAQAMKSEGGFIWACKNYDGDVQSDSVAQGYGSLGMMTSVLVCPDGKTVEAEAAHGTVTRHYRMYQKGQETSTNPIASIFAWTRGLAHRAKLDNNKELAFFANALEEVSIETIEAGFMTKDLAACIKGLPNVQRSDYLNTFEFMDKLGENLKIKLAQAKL
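IDH1-R132H (0.5 ug/mL dispensed) in pH 7.5 Tris buffer was preincubated 30 min with compound, then given a substrate mix of 0.016 mM NADPH and 2 mM alpha-KG for 80 min at room temperature; remaining NADPH was read by diaphorase/resazurin fluorescence.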
TrxR1 substrate: qHTS Assay for Substrates of Mammalian Selenoprotein Thioredoxin Reductase 1 (TrxR1): qHTS; AID 588456, 2011; purified TrxR1 substrate turnover, NADPH consumption readout; Potency, µM (top dose mostly 114 µM), for the others: at the top dose activity change, negative = substrate turnover; 390,000 compounds, 0.01% hits; Thioredoxin reductase 1, cytoplasmic (Rattus norvegicus), O89049; note: potency is the fitted concentration of half-maximal effect; nearly all actives have a fitted effect of over 50% in size
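Rat TrxR1, dispensed at 90 nM, was prereduced with 400 uM NADPH (final) for 5 min at ~22 deg C, then incubated with compound 15 min before 400 uM selenite. A first-read NADPH fluorescence drop versus no-compound background flagged substrates.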
Coupling enz: qHTS Assay for Inhibitors of Fructose-1,6-bisphosphate Aldolase from Giardia Lamblia: Coupling assay counterscreen. coupling enzyme system counterscreen, AmpLite Red fluorescence. activity change, negative = inhibition, % at 58.2 µM, hits read low. 290,000 compounds, 0.67% hits. AID 2472, 2010; in the data active = activity change below about -30%
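Activity here indicates interference with the coupling reaction, not aldolase inhibition. Compounds at 57.5 uM final met coupling enzymes for 10 min at RT; substrate and AmpLite Red detection followed, with a 525/598 nm fluorescence read after 20 min.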
TrxR1 inh: qHTS Assay for Inhibitors of Mammalian Selenoprotein Thioredoxin Reductase 1 (TrxR1): qHTS; 390,000 compounds, 1% hits; recombinant rTrxR1, NADPH fluorescence consumption, selenite substrate; AID 588453, 2011; Thioredoxin reductase 1, cytoplasmic (Rattus norvegicus), O89049; Potency, µM (series often up to 114 µM), without a hit: top-dose activity change, negative = inhibition, hits mostly inhibitors; note: potency is the fitted concentration of half-maximal effect; nearly all actives have a fitted effect of over 65% in size
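Rat TrxR1 (90 nM in the dispensed reagent) was pre-reduced with 400 uM NADPH for 5 min at room temperature, then incubated with compound for 15 min. After 400 uM selenite was added, NADPH fluorescence (Ex 340/Em 450 nm) was followed for 8 min.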
Eya2 inh: qHTS Assay for Inhibitors of the Phosphatase Activity of Eya2; Protein phosphatase EYA2 (Homo sapiens), O00167; recombinant Eya2, OMFP fluorescence dephosphorylation (OMFP is methylfluorescein phosphate); Potency, µM (highest dose often 76.9 µM), for inactives: top-dose activity, negative = inhibition, usual class: inhibitors; 330,000 compounds, 0.006% hits; AID 488837, 2010; note: potency is the fitted concentration of half-maximal effect
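Eya2 (0.2 uM) preincubated 10 min at ambient with compound, then OMFP substrate added at 50 uM; 10 min reaction in 50 mM HEPES pH 7.5, 50 mM NaCl, 5 uM MgCl2, 0.05% BSA, 1 mM DTT. Fluorescence read at Ex 485/Em 525 nm.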
Starred values were filed as active, the others as inactive; ? = inconclusive; . = no result shown; ! = not confirmed by another sample; [ ] = remark or other dose. Unless noted, calls come from the whole dose curve; as a rule, active = well fitted curve in the direction sought with a large enough effect; inconclusive = small, poorly fitted or top-dose-only effect, or another doubt; inactive = no such curve, though single readings can be large; an effect the other way counts as inactive or inconclusive. % is set by controls: 0 for no effect and ±100 for the full control effect.

SMILES	IDH1 R132H inh	TrxR1 substrate	Coupling enz	TrxR1 inh	Eya2 inh
CSc1nc(O)c(C(c2ccc(OC(C)C)cc2)c2c(O)nc(SC)[nH]c2=O)c(=O)[nH]1	-0.1%	3.0%[57.1 µM]	.	11.2µM*	.
CCOC(=O)C1=C(CC)OC(N)=C(C#N)C1c1ccc(NC(C)=O)cc1 (centres undefined)	0.9%	3.4%	-6.2	44.7µM*	-3.4%
CCCCN(CCCN)c1ccc(Br)cn1	.	-0.4%	.	-6.3%	.
CCOC(=O)c1c(NC(C)=O)sc2c1CCN(Cc1ccccc1)C2	13.1%	-7.4%[57.1 µM]	-0.3	5.9%[57.1 µM]	4.7%
COC(=O)c1ccc(NC(=O)COc2ccccc2C(=O)Nc2ccccc2)cc1	.	5.6%	.	21.9%	.
O=C(c1ccc2c(c1)OCO2)n1nnc2ccccc21	.	.	-0.1	.	4.6%
NC(=O)COC(=O)c1ccccc1OCC(=O)Nc1ccc(Br)cc1	.	4.1%	.	1.0%	.
CC(=O)c1ccc(NC(=O)c2noc3c2CCC3)cc1	0.0%	-10.1%	-1.5	50.1µM*	-3.6%
C=C1C=C(C(F)F)n2ncc(C(=O)NCc3ccccc3OC)c2N1	.	4.1%	.	6.5%	.
O=[N+]([O-])c1ccc(C=Nc2ccc(Cl)c([N+](=O)[O-])c2)s1	.	.	-34.3*	.	8.5%
Nc1ccccc1NC(=O)c1ccc(CNC(=O)OCc2cccnc2)cc1	.	.	1.7	.	.
COc1ccc2c(c1)c(CC(=O)NCc1ccc3c(c1)OCO3)c(C)n2C(=O)c1ccc(Cl)cc1	.	.	5.6	.	.
CC(C)(C)c1ccc(S(=O)(=O)/N=C2\C=C(NS(=O)(=O)c3ccccc3)C(=O)c3ccccc32)cc1	2.0%	-8.2%	-34.6*	?	-19.4%
CC(C)(C)c1ccc2c(c1)C(=O)c1ccccc1C2=O	-2.4%	3.6%	5.7	19.9%	-4.0%
Cc1ccc(N(NC(=O)C(O)(c2ccccc2)c2ccccc2)C(=O)CCl)cc1	-0.4%	0.4%	3.6	7.08µM*	-0.3%
O=C1CC(c2ccco2)Sc2nc3ccccc3n21 (centres undefined)	-4.8%	2.9%	-0.8	12.6µM*	1.3%
Cc1ccc2c(c1)Oc1ccc([N+](=O)[O-])cc1C(=O)N2	9.6%	-0.3%	-0.4	18.0%	14.5%
C=C(C)CSc1cc(C)c(C#N)c2nc3ccccc3n12	-0.8%	35.5%	-14.2	11.2µM*	7.1%
CC(C)(C)OC(=O)N[C@@H](Cc1ccccc1)c1nnc(S(=O)(=O)Cc2ccccc2)o1	.	.	2.4	.	-7.8%
CCc1ccc(S(=O)(=O)/N=C2\C=C(Nc3ccc(C(=O)O)cc3)C(=O)c3ccccc32)cc1	9.7%	-2.9%	-47.6*	-2.1%	4.3%
C=C1C(=O)[C@@]23[C@H](O)C[C@@H]4C(C)(C)CC[C@H](O)[C@]4(C)[C@@H]2C[C@H](O)[C@@H]1[C@H]3O	4.4%	7.4%	7.1	15.8µM*	7.5%
CCc1ccc(-n2c(CCC(=O)O)ccc2-c2cccs2)cc1	9.1%	7.8%	.	35.5µM*	.
COC(=O)N1C(=O)[C@](CC(C)C)(c2ccccc2)N1C(=O)OC	-8.4%[38.3 µM]	-6.3%	0.0	2µM*	1.6%
NS(=O)(=O)C#Cc1ccccc1	.	20.0%[57.1 µM]	2.9	4.74µM*	6.4%
COc1cc2[nH]c3c(=O)n(CCN(C(C)C)C(C)C)cnc3c2cc1OC	3.2%	35.9%	-45.3*	-17.7%	-16.0%
SMILES	IDH1 R132H inh	TrxR1 substrate	Coupling enz	TrxR1 inh	Eya2 inh
COc1cccc(/C=C/c2cnc3ccccc3n2)c1OC	.	-3.9%	.	2.1%	.
COCCCNC(=S)Nc1cccc2ncccc12	6.7%	-10.7%[57.1 µM]	-33.1*	-49.6%	-8.5%
CCCc1nc2c(=O)n(C)c(=O)nc-2n(C)n1	24.1%	?	-74.1*	-100.9%	-5.8%
Cc1ccc(NCCC(=O)c2cccc([N+](=O)[O-])c2)cc1	4.0%	7.8%[57.1 µM]	0.9	3.55µM*	-13.6%
CC(C)C[C@H](NC(=O)[C@H](CCCCN)NC(=O)CNC(=O)[C@H](CC(C)C)NC(=O)[C@@H](NC(=O)[C@@H]1CSSC[C@H](N)C(=O)N[C@@H](CO)C(=O)N[C@@H](CC(N)=O)C(=O)N[C@@H](CC(C)C)C(=O)N[C@@H](CO)C(=O)N[C@@H]([C@@H](C)O)C(=O)N1)C(C)C)C(=O)N[C@@H](CO)C(=O)N[C@@H](CCC(N)=O)C(=O)N[C@@H](CCC(=O)O)C(=O)N[C@@H](CC(C)C)C(=O)N[C@@H](Cc1cnc[nH]1)C(=O)N[C@@H](CCCCN)C(=O)N[C@@H](CC(C)C)C(=O)N[C@@H](CCC(N)=O)C(=O)N[C@H](C(=O)N[C@@H](Cc1ccc(O)cc1)C(=O)N1CCC[C@H]1C(=O)N[C@@H](CCCNC(=N)N)C(=O)N[C@H](C(=O)N[C@@H](CC(N)=O)C(=O)N[C@H](C(=O)NCC(=O)N[C@@H](CO)C(=O)NCC(=O)N[C@H](C(=O)N1CCC[C@H]1C(N)=O)[C@@H](C)O)[C@@H](C)O)[C@@H](C)O)[C@@H](C)O	.	.	3.3	.	.
C=CCOC(=O)N[C@H](/C(C(=O)OC)=C(\C)NCc1ccccc1)c1cccc(F)c1	.	.	0.5	.	.
Cn1nnnc1Sc1ncnc2scc(-c3ccc(-c4ccccc4)cc3)c12	.	3.0%[57.1 µM]	.	22.3%	-2.4%
CCOC(=O)c1c(-c2ccc(C)s2)csc1N	-3.2%	-3.4%	-41.2*	-16.5%	-2.0%
COc1ccc(C2C3C=CCC(c4cccc(/C=C/c5ccccc5)c4)C3C(=O)N2Cc2ccccc2)cc1Cl (centres undefined)	.	5.1%	3.6	5.6%	.
CC(Cl)OC(=O)Nc1cccc2cccnc12 (centres undefined)	.	-5.0%[0.457 µM]	.	-5.6%	.
CCc1cccc(C)c1NC(=O)c1cc(C)oc1C	2.9%	2.0%	0.4	3.4%	-5.8%
O=S(=O)(Nc1cc(Sc2cccc3cccnc23)c(O)c2ccccc12)c1ccccc1	.	.	-54.9*	.	0.2%
NC(=O)c1c(-c2cccs2)csc1N	1.5%	0.1%	-45.1*	0.9%	-12.5%
COC(=O)c1ccc2c(c1)C(C)(C)C(/C=C/c1ccccc1O)=[N+]2C	35.5µM*	58.0%	5.6	79.4µM*	-4.7%
O=C1C[C@H](c2ccc3ccccc3c2)N1S(=O)(=O)c1ccccc1[N+](=O)[O-]	.	-5.8%	6.9	?	.
CCCC(=O)N(Cc1cc(=O)[nH]c2ccccc12)c1cccc(C)c1	-5.7%	8.7%[57.1 µM]	2.9	12.6%[57.1 µM]	11.1%
NC[C@H](O)c1ccc(O)c(O)c1	-1.9%	2.7%[57.1 µM]	-40.4*	?	3.1%
O=S(=O)(c1ccccc1Cl)N1CCN(c2nc(-c3cccs3)nc3ccccc23)CC1	.	3.8%	.	3.5%	.
